Drawing on ChEMBL document CHEMBL3988442, “University of Dundee, Small-Polar-MMV Screening Library” (2021), this text covers Percent Effect for 40 compounds.

The target of this test is AMP-activated protein kinase, AMPK (Homo sapiens) (UniProt P54646+O43741+P54619+Q9UGJ0+Q9Y478+Q13131+Q9UGI9). The test can be described thus: AMP-dependent Kinase enzyme assay. An in vitro enzyme assay that detects ADP turnover that is directly proportional to AMPK activity. This uses naive AMPK that is activated during the assay with MK-8722. It is filed as functional. The arrangement: scale not given: direction of the effect not stated beside the values. The conditions noted are these: 30 µM.
Turning to `NC(=O)c1cc(C2CCCN(Cc3ccc4c(c3)OCCO4)C2)n[nH]1` (stereo not given), the Percent Effect amounted to 3.64%. The same measure for `COCC1(C(=O)N[C@H]2CN(c3nnc(C)s3)C[C@@H]2C2CC2)CCC1`: 9.28%. The same measure for `CCCc1ccc(CN2CCC3(CC2)CNC(=O)C3)o1`: 18.2%; for `Cc1ccc(C2(O)CCN(C(=O)Cn3cc(C)c(=O)[nH]c3=O)CC2)nc1`: 7.31%; for `Cc1cncc(C2CCN(Cc3ccc(S(C)(=O)=O)cc3)CC2)n1`: 5.76%. The same measure for `COC(=O)c1ccc(CCn2cnc(C#N)n2)cc1`: -2.56%; for `COCCOc1ccc(F)cc1NCc1nc2ccccc2n1C`: 8.68%; for `O=C(NC1CCN(C2CC2)C1)c1cn(-c2ccc(F)cc2)nn1` (stereo not given): -3.53%. As for `Cn1nccc1-c1cncc(C2CCCN(S(C)(=O)=O)C2)n1` (stereo not given), the Percent Effect amounted to 22.7%. The same measure for `Cc1nn(C)c(C)c1-c1ccc(=O)n(C(C)C(=O)NC2CCCCC2)n1` (stereo not given): 12.6%. The same measure for `NC(=O)CN1C[C@@H](c2ccccc2F)[C@@]2(CCCCC(=O)N2)C1`: 15.1%; for `Cc1ccc(OCc2occc2C(=O)N2CCOC(C(=O)O)C2)cc1` (stereo not given): 2.93%; for `CC(C)NC(=O)C1(Cc2ccccc2-c2ccccc2)CCCNC1` (stereo not given): 13.9%. The result for `CC(C)NC(=O)CN(C)C(=O)c1csc(Cc2ccccc2F)n1` reads 5.04%; that for `CC(NC(=O)N1CCCN(C)CC1)c1ccc2c(c1)OCCO2` (stereo not given), 3.15%; that for `CCc1nc(CCNS(=O)(=O)c2cccc(C(=O)N(C)CC)c2)cs1`, 1%. Consider `CCNc1ncc(C(=O)NCc2csc(-c3cnccn3)n2)cn1`, for which the Percent Effect is -2.88%. The result for `CCc1ncc2c(n1)CN(Cc1nc(-c3ccco3)oc1C)CC2` reads -22.8%; that for `CCOc1ccccc1-n1c(C2CC(=O)N(C)C2)n[nH]c1=O` (stereo not given), 7.89%; that for `COc1cccc(-c2n[nH]cc2-c2nc(CC3CCN(C)CC3)no2)c1`, -6.69%. The result for `Cc1ccc(C(=O)NCc2ccnc(C3CCCOC3)n2)s1` (stereo not given) reads 7.88%; that for `O=C(CN1CC(c2nc(-c3ccco3)no2)C1)NCCc1ccccc1`, -5%. The same measure for `Cc1nc(CN(C)c2nccc(C(F)(F)F)n2)cs1`: 5.48%. Turning to `Cc1nsc(C(=O)NCCCc2ccccc2)n1`, the Percent Effect was determined as 1.51%. The result for `CCc1ncc2c(n1)CN(c1cc(N3CCN(C)CC3)nc(N)n1)C2` reads -137%. The result for `CCN(C)C[C@@H]1CN(C(=O)c2cc(-c3ccc(F)cc3)n[nH]2)C[C@@H]1CO` reads 9.6%; that for `Cc1cc(NC(C)c2n[nH]c(C)n2)n2nc(C)c(C)c2n1` (stereo not given), 20.5%. For `Cc1cc(CN2CCC(C3CCN(Cc4cccnc4)CC3)C2)[nH]n1` (stereo not given), the Percent Effect was -8.19%. The result for `Cc1cc(=O)[nH]c(-n2nc(-c3ccccc3)cc2N)n1` reads -11.4%; that for `CC(C)(C)c1nc(CN2CCCC2c2nnc3ccccn23)no1` (stereo not given), 6.67%.

Take `Cc1cc(N2CCCC2)nc(CNS(=O)(=O)Cc2ccccc2)n1`: the Percent Effect came out at 5.01%. For the compound `CCCN1CCC(NCc2cccc(CN3CCOC(C)C3)c2)CC1` (stereo not given), the Percent Effect is -4.13%. The result for `O=C(CCC(=O)N1CCNC(=O)C1c1cccc(F)c1)NC1CCCC1` (stereo not given) reads -9.49%; that for `Cc1nc(C)c(COc2ccc(S(=O)(=O)N(C)C)cc2)s1`, 4.6%; that for `CC(C)N(CCO)C(=O)c1cc(COc2ccc3c(c2)CCCC3)on1`, -2.41%. The same measure for `Cc1noc(C)c1CC(=O)N1CCCC(Cn2ccnc2C)C1` (stereo not given): -4.07%; for `COCc1c(Br)cccc1NC(=O)N(C)CCO`: -5.13%. The same measure for `CN1CCN([C@H]2CCN(C(=O)c3cc(Cl)cn3C)C[C@H]2CCCO)CC1`: 13.2%; for `CN(Cc1csc2ccccc12)C(=O)NC1CCS(=O)(=O)C1` (stereo not given): 8.42%; for `CC(c1ccon1)N(C)S(=O)(=O)NCc1ccccc1` (stereo not given): 2.51%.
